Assay outcomes: PubChem BioAssay, National Center for Advancing Translational Sciences (NCATS)
Integrin act MD: integrin-mediated muscular dystrophy alleviation activation; Potency, µM (top dose mostly 38.3 µM), hits mostly activators; alpha7betagal myoblasts, beta-gal FDG fluorescence, 48 h; 350,000 tested, 0.064% active; AID 624291; note: nearly all actives have a fitted effect of over 60% in size
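alpha7betagal+/- myoblasts (passage 13, 250/well) treated 48 h at 37C with compounds at 1:260 dilution of DMSO stock. Lysed, then beta-galactosidase activity read as FDG fluorescence (ex 480/em 540) after 30 min, with pre-read for autofluorescence.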
N370S GC mod: inhibitors or activators of N370S glucocerebrosidase for Gaucher disease; Potency, µM (doses to about 59.4 µM), most hits filed as inhibitors; AID 2101; 330,000 tested, 0.092% active; P04062; N370S GC spleen homogenate, 4MU-glucoside fluorescence
Glioma ERSR ind: induces the endoplasmic reticulum stress response in human glioma cells | U87-MG GRP78 promoter luciferase reporter, 16 h | Potency, µM, most hits filed as activators | 420,000 tested, 0.02% active | AID 602332; note: series mostly up to about 76 µM; nearly all actives have a fitted effect of over 35% in size
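Stably transfected U87-MG human glioma cells carrying a GRP78-based luminescent sensor were seeded at 1000 cells/well, pin-dosed with compounds and incubated 16 h. Luciferase reagent was then added, and end-point luminescence was read after 10 min at room temperature.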
Apoferritin bind: binds horse apoferritin like a general anesthetic; Potency, µM (top dose mostly 77.5 µM), hits mostly inhibitors; P02791; apoferritin/1-aminoanthracene competitive binding, fluorescence; 350,000 tested, 0.074% active; AID 485281; note: nearly all actives have a fitted effect of over 20% in size
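Steps: apoferritin (10 uM) was premixed with half-saturated 1-AMA in PBS, compounds were pin-transferred, plates stood 10 min at room temperature, fluorescence was read at 380/535 nm, and curves were fitted with a Hill equation.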
ClpP mod: qHTS Assay for Activators of ClpP | Potency, µM (top dose mostly 57.5 µM) | ATP-dependent Clp protease proteolytic subunit (Bacillus subtilis (strain 168)), P80244 | purified B. subtilis ClpP, FRET peptide cleavage, 20 min | 340,000 tested, 1.9% active; active = well fitted falling curve with a large enough effect; inconclusive = small, poorly fitted or top-dose-only effect; inactive = no such curve, though single readings can be large or run the other way; note: the source files actives as falling curves though it sought activators and does not explain the sign; nearly all actives have a fitted effect of over 65% in size
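ClpP 10 microg/mL final, pH 8 Tris/KCl buffer with BSA, glycerol, Tween-20; compound pinned in; FRET-FV substrate; RT 20 min; Ex320/Em430; ΔFRET vs ADEP 5.8 microM, DMSO, no enzyme.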
CBFb RUNX1 block: inhibitors of human CBF-beta and RUNX1 interaction; 230,000 tested, under 10 active; Q01196+Q13951; Potency, µM (highest dose often 59.8 µM), most hits filed as inhibitors; AID 1477; AlphaScreen CBFb-His/RUNX1-biotin binding, biochemical
Target sequence (Q01196 whole entry, looked up): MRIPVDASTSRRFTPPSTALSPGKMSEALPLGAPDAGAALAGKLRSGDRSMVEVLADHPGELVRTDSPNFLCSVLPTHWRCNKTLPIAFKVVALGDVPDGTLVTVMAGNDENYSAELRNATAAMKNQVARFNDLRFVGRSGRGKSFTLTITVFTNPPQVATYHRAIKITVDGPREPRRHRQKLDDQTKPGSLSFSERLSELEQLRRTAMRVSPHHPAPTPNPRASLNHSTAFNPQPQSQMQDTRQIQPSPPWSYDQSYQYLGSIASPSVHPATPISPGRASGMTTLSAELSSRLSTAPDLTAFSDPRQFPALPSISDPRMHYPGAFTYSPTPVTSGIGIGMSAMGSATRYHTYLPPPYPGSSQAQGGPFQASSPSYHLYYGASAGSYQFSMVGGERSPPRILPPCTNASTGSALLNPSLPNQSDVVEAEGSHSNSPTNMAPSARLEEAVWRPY
Target sequence (Q13951 whole entry, looked up): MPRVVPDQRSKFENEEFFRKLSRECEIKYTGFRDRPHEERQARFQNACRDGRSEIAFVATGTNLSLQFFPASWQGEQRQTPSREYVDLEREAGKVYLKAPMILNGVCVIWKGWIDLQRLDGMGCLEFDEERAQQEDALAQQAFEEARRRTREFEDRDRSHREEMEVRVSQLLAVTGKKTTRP
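Compounds were screened at multiple concentrations against a preformed CBF-beta(His)/RUNX1(biotin) complex (30 nM of each) for 15 min at room temperature, followed by 90 min with nickel and streptavidin beads and AlphaScreen reading.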
A number is an active result; . = inactive; ? = inconclusive; / = not tested or not shown; [ ] = dose if it differs, or a comment. Many of the other results were omitted from the sample, so hits are more common in it than they were. Unless noted, calls come from the whole dose curve; as a rule, active = well fitted curve in the direction sought with a large enough effect; inconclusive = small, poorly fitted or top-dose-only effect, or another doubt; inactive = no such curve, though single readings can be large; an effect the other way counts as inactive or inconclusive.

SMILES | Integrin act MD | N370S GC mod | Glioma ERSR ind | Apoferritin bind | ClpP mod | CBFb RUNX1 block
O[C@@H](CNC[C@H](O)[C@H]1CCc2cc(F)ccc2O1)[C@@H]1CCc2cc(F)ccc2O1 | / | / | . | / | / | /
CC(=O)Nc1nonc1-c1nc2ccccc2n1CCC(C)C | 11µM | . | . | . | ? | .
Cc1ccc(C(=O)NCC(=O)OCC(=O)c2ccc3c(c2)OCCO3)cc1C | . | . | . | 10µM | . | .
Oc1ccc(Nc2nc3ccccc3nc2Nc2ccc(O)cc2)cc1 | . | 4.47µM | . | . | 31.6µM | .
CCOc1ccc2nc(C)cc(C(=O)O)c2c1 | . | . | . | . | 3.2µM | .
CCCCc1cc(=O)oc2cc(C)cc(OC(C)C(=O)NCC3CCC(C(=O)O)CC3)c12 (stereo not drawn) | . | . | . | . | . | /
COc1ccc(NC(=O)CSc2nc(-c3ccc(OC)cc3)[nH]c2-c2ccc(OC)cc2)cc1 | / | / | . | . | . | /
Nc1ccc[n+](CC(=O)c2ccc(F)cc2)c1 | / | / | . | / | . | /
NC(=O)c1ccccc1NS(=O)(=O)c1ccccc1 | . | . | . | . | 28µM | .
CCOC(=O)c1c(NC(=O)COC(=O)CCOc2ccccc2C)sc(C(=O)NC)c1C | . | . | . | / | 20µM | /
CC1=C/C(=C\c2ccc(N(C)C)cc2)c2ccccc21 | / | / | . | / | . | /
COCC(=O)Nc1cc(C(=O)N2CCN(C)C(c3ccccc3)C2)c2c(c1)nc(-c1ccncc1)n2C (stereo not drawn) | / | / | . | / | / | /
N=C(N)c1ccc(OCCCOc2ccc(C(=N)N)cc2)cc1 | / | / | . | / | / | /
CCCOc1nc(SCCC)nc2c1cnn2-c1ccccc1 | 11µM | . | . | . | / | .
COCCn1nnnc1C(c1cc2cc(C)ccc2[nH]c1=O)N1CCCCCC1 (stereo not drawn) | . | . | . | . | 28µM | .
NC(N)=N/N=C/c1ccc(OCc2ccccc2)c(OCc2ccccc2)c1 | . | 11.2µM | . | . | / | /
COc1ccc(CNc2oc(-c3ccccc3)nc2C#N)cc1 | . | . | . | . | . | .
C=CCn1cc(-c2ccc(Cl)cc2)cc(C#N)c1=O | . | ? | . | . | 31.6µM | .
COc1ccccc1CC(=O)N1CCN(c2ccccn2)CC1 | . | . | . | . | 22.4µM | .
C=C1C2(C(=O)Nc3nccs3)CCC(C2)C1(C)C (stereo not drawn) | . | ? | . | 7.94µM | . | .
CN1CCN(CCC(=O)Nc2ccc3c(c2)OCO3)CC1 | . | . | . | . | . | .
CC(=O)Nc1ccc(C(=O)CS(=O)(=O)c2ccc(C)cc2)cc1 | . | . | . | . | . | .
CCOC(=O)N1CCN(c2ccc(S(=O)(=O)N3CCOCC3)cn2)CC1 | . | / | . | / | 28µM | /
Cc1cc(=O)oc2cc(OCC(=O)NCc3ccco3)ccc12 | . | . | . | . | 28µM | .
CCSc1nc2ccccc2n1C(=O)/C=C/c1ccc(OC)c(OC)c1 | . | . | . | . | 14.1µM | .
SMILES | Integrin act MD | N370S GC mod | Glioma ERSR ind | Apoferritin bind | ClpP mod | CBFb RUNX1 block
CCOP(=O)(c1ccccc1)c1nc(-c2ccccc2Cl)oc1N1CCCCC1 (stereo not drawn) | . | . | ? | . | 20µM | .
COc1ccc(CC(=O)Nc2ccccc2C(C)=O)cc1S(=O)(=O)N1CCOCC1 | . | . | . | / | 35.5µM | /
CCSc1nc(-c2ccc(OC)cc2)cc(-c2ccccc2)c1C#N | .[7.66 µM] | / | . | . | 28µM | .
O=c1c2[nH]c3ccc(F)cc3c2ncn1CCCN1CCOCC1 | . | . | . | . | 20µM | .
Cc1c(Br)cccc1NC(=O)c1sccc1-n1cccc1 | . | . | . | ? | 8.9µM | .
Cc1nc(SCC(=O)Nc2ccccc2C(F)(F)F)c(C#N)c(C)c1CC(=O)c1ccc(Br)cc1 | / | . | / | . | / | .
CCN1CCN(CC(=O)c2cc(Cl)ccc2Cl)CC1 | . | . | . | . | . | .
O=C(Cc1cccs1)Nc1cccc(-c2nc3cc4ccccc4cc3[nH]2)c1 | . | . | . | . | 28µM | .
CC1(C)Cc2c(cnn2-c2ccccc2)C(=O)/C1=N\NC(=O)c1ccncc1 | . | / | . | / | . | /
O=C(O)c1cc(/C=N\O)ccc1OCc1ccccc1 | . | . | . | . | . | .
O=C(O)CCc1ccc(-c2ccc(Cl)cc2)n1CCC(=O)O | . | . | . | . | . | .
COc1cccc(-n2c(SC)nnc2C2CCN(Cc3cccc(OC)c3O)CC2)c1 | / | / | . | / | / | /
COCCN(C(=O)COC(=O)c1oc2ccc(OC)cc2c1C)c1c(N)n(Cc2ccccc2)c(=O)[nH]c1=O | ? | . | . | . | 13µM | /
Cc1nc2c(C(=O)N3CCOCC3)cnn2c(C)c1Cc1cccc(Cl)c1 | / | . | / | . | / | .
CC(C)c1nnc(NC(=O)CCC(=O)N2CCN(c3ccccn3)CC2)s1 | .[7.66 µM] | . | . | . | ? | .
OCCNC1=NCCN1 | . | . | . | . | 32µM | .
CCOc1cc(C(=S)N2CCOCC2)ccc1OC(=O)/C=C/c1ccc(OC)c(OC)c1 | . | . | . | . | 25µM | .
COc1ccc(-c2nc(NC(=O)CSc3nnc(C)s3)ns2)cc1 | . | . | . | . | 18µM | .
O=c1[nH]c(N2CCN(Cc3ccccc3)CC2)nc2c1CCC2 | . | . | . | . | / | .
CCCCCc1cc[n+](CC(=O)c2ccccc2)cc1 | / | / | . | / | . | /
COc1ccc(NC(=O)c2sc3nc4c(cc3c2N)CCCCCC4)cc1Cl | / | / | . | . | 12.6µM | /
O=C(COc1ccccc1C(=O)Nc1ccccc1F)Nc1ccc(Br)cc1 | / | / | . | / | . | /
Cc1cc(-c2ccc(C)c(S(=O)(=O)Nc3ccccn3)c2)on1 | / | / | . | . | 28µM | /
CN1CCN(C2Cc3ccccc3Sc3cc(C(F)(F)F)ccc32)CC1 (stereo not drawn) | . | / | . | / | / | /
CC(=O)NS(=O)(=O)c1cccnc1Nc1cccc(Cl)c1C | . | . | . | . | . | .
SMILES | Integrin act MD | N370S GC mod | Glioma ERSR ind | Apoferritin bind | ClpP mod | CBFb RUNX1 block
CNc1ccc(C=C2C=CC=C2)cc1 | / | / | . | / | . | /
Nc1cc(N)cc(N)c1 | / | / | . | / | . | /
COc1ccc(N2C(=O)CCC(C(=O)N3CCC(C(N)=O)CC3)C2c2ccc(F)cc2)cc1 (stereo not drawn) | . | . | . | . | . | .
CCOC(=O)CSc1ccc(-c2nc3cc(C)c(C)cc3[nH]2)cn1 | . | . | ? | . | 32µM | .
Cc1ncc2c(c1CNC(=O)c1ccc3c(c1)OCO3)CCN(C(=O)c1cccc(-n3cccn3)c1)C2 | / | / | . | / | / | /
CCn1cc(C(=O)Nc2ccc(OC)c(S(=O)(=O)N3CCCCC3)c2)c(=O)c2ccc(C)nc21 | . | . | . | . | 32µM | .
Cn1c(C(=O)NCc2cccs2)cc2oc3ccccc3c21 | . | . | . | . | 32µM | .
